Test results taken from PubChem BioAssay.
A number with no mark means an inactive call. How the calls were made is not given here.

What follows are molecules tested against Pantothenate synthetase (Mycobacterium tuberculosis (strain ATCC 25618 / H37Rv)) (UniProt P9WIL5) (assay: Recombinant Mtb pantothenate synthetase (PanC) inhibitors, coupled enzyme, confirmatory (AID 375;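 further: 0% = full reaction with vehicle and 100% = no enzyme background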)). Conditions: coupled enzyme assay; at 10 µM, stronger effect = higher value.
Sequence of Pantothenate synthetase (Mycobacterium tuberculosis (strain ATCC 25618 / H37Rv)) (P9WIL5 whole entry, looked up): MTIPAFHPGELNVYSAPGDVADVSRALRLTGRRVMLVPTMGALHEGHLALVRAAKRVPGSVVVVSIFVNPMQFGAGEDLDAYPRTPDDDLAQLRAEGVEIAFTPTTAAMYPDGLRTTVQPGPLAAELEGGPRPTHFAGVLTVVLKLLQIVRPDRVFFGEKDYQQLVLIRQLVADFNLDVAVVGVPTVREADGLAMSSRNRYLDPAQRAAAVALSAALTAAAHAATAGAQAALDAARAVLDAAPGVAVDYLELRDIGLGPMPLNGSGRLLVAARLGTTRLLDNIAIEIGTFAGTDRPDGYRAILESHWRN

Going from `O=C(OCC(=O)N1CCC(Cc2ccccc2)CC1)c1ccc[nH]c1=O` to `O=C(CN1CCC(c2nc3ccccc3s2)CC1)NCc1cccs1`, the inhibition rises from 0% to 3%.

`COc1ccc(-n2c(COc3ccccc3)nnc2SCc2ccc(C#N)cc2)cc1` and `COc1ccc(C(=O)Nc2ccc(S(=O)(=O)NC(C)=O)cc2)cc1` are the same in inhibition: 0% for the first, 0% for the second.

Compared with `CC(C)CCNC(=O)NC(=O)CSc1nnc(COc2ccccc2Cl)o1`, `COc1ccc(-c2noc(CCCC(=O)O)n2)cc1` is higher in inhibition: 7% for the first, 8% for the second.

First: COc1ccc(C)cc1S(=O)(=O)N1CCN(S(=O)(=O)c2cc(C)ccc2OC)CC1
Second: CCOC(=O)N1CCN(C(=O)CN(c2ccc(C)cc2)S(=O)(=O)c2c(C)noc2C)CC1
The inhibition of the first is higher: 5% for the first, 0% for the second.

Compared with `COc1cccc(CN2CCN(C(=O)CC(C)C)CC2)c1`, `O=C(c1ccc(CNc2c(N3CCCC3)c(=O)c2=O)cc1)N1CCc2ccccc2C1` is lower in inhibition: 6% for the first, 1% for the second.

Compared with `Cc1cc(/C=N/n2cnnc2)c(C)n1-c1ccc(Cl)cc1Cl`, `CCOC(=O)c1[nH]c(C)c(C(=O)Nc2ccc(C)c(Cl)c2)c1C` is higher in inhibition: 1% for the first, 9% for the second.

First: CCOC(=O)CN1CC23C=CC(O2)C(C(=O)Nc2ccc(C(C)=O)cc2)C3C1=O (stereo unspecified)
Second: CC(=O)NC(CCS(C)(=O)=O)C(=O)Nc1cccc(C)c1C (stereo unspecified)
The inhibition of the first is higher: 6% for the first, 0% for the second.

Compared with `CCOCCCNC(=O)Cn1cc2c(n1)CCCCC2`, `COc1cc(-c2nnc(SCC(=O)c3cc(C)n(CC4CCCO4)c3C)o2)cc(OC)c1OC` (stereo unspecified) is lower in inhibition: 2% for the first, 0% for the second.
